# Assay outcomes deposited in PubChem by National Center for Advancing Translational Sciences (NCATS).
# In the library only some 8% were active in any assay of this set; here they are far more common.
# KB-V1 MDR tox: qHTS assay for MDR1-selective chemotherapeutics: Primary screen using the drug-selected MDR subline cells KB-V1; KB-V1 MDR cells viability, CellTiter-Glo, 72 h; Potency, µM (series often up to 46.1 µM), actives largely listed as cytotoxic; 400,000 compounds, 3.4% hits; AID 1347076, 2019; also: % is scaled to controls: 0 for no effect and ±100 for the full control effect; nearly all actives have a fitted effect of over 60% in size
#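 KB-V1 MDR subline cells in DMEM (phenol-red free, 10% FBS) exposed to compounds in qHTS concentration series for 72 h at 37 degrees C. Viability read by CellTiter-Glo luminescence; concentration-effect curves fitted after normalization and correction.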
# SW480 rerep: A quantitative high throughput screen for small molecules that induce DNA re-replication in SW480 colon adenocarcinoma cells | Potency, µM (top dose mostly 46.1 µM), inactives show at the top dose re-replication activation, hits mostly activators | 340,000 compounds, 1.8% hits | SW480 DNA re-replication, Hoechst DNA content imaging, 48 h | AID 624297, 2012; also: % of control where 0% means no effect; nearly all actives have a fitted effect of over 55% in size
#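 DNA re-replication was detected as more nuclei of elevated Hoechst intensity after 48 hr exposure to compound (23 nL pinned per well of 250 cells).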
# HT1080-NT tox: qHTS for induction of synthetic lethality in tumor cells producing 2HG: qHTS for the HT-1080-NT fibrosarcoma cell line; HT-1080-NT fibrosarcoma viability, CellTiter-Glo ATP luminescence, 48 h; 360,000 compounds, 1.6% hits; Potency, µM (highest dose often 46.1 µM), for the others: top-dose activity, negative = less viability, actives largely listed as cytotoxic; AID 686970, 2013;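 also: NT is the 2HG producing partner of a matched IDH1 knockdown line; 0% = DMSO-treated cells and -100% = media-only wells without cells; nearly all actives have a fitted effect of over 55% in size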
#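 HT-1080-NT; 750 cells/well; 5% FBS RPMI; 48 h compound, 37 degrees C; CellTiter-Glo luminescence; curve fitting and curve-class assignment.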
# HT1080 IDH1KD tx: qHTS for induction of synthetic lethality in tumor cells producing 2HG: qHTS for the HT-1080-IDH1KD cell line; 360,000 compounds, 2% hits; HT-1080 IDH1 knockdown viability, ATP luminescence, 48 h; Potency, µM (highest dose often 46.1 µM), inactives show at the highest dose activity, negative = toxicity, hits mostly cytotoxic;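 also: 0% = DMSO wells and -100% = cell-free medium wells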
#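 Luminescent ATP read-out (CellTiter-Glo, 10 min at room temperature) after 48 h compound exposure at 37 °C gave viability of IDH1-knockdown HT-1080 cells. Activity was normalised to DMSO and cell-free wells, then fitted as concentration-response curves.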
# MCF10A rerep: A quantitative high throughput screen for small molecules that induce DNA re-replication in MCF 10a normal breast cells. MCF 10A DNA re-replication, Hoechst nuclear intensity, 48 h. Potency, µM (series often up to 46.1 µM), for inactives: at the top dose activity, positive = re-replication, actives largely listed as activators. 350,000 compounds, 2.9% hits. AID 624296, 2012; also: % of control where 0% means no effect; nearly all actives have a fitted effect of over 50% in size
# KB-3-1 tox: qHTS assay for MDR1-selective chemotherapeutics: Primary screen using the parental adenocarcinoma cell KB-3-1; KB-3-1 viability, CellTiter-Glo ATP luminescence, 72 h; Potency, µM (doses to about 46.1 µM), most hits filed as cytotoxic; 400,000 compounds, 1.4% hits; AID 1347075, 2019; also: % is scaled to controls: 0 for no effect and ±100 for the full control effect; nearly all actives have a fitted effect of over 60% in size
#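 Cytotoxicity in the drug-sensitive parental line KB-3-1 was scored as loss of CellTiter-Glo luminescence following 72 h incubation with compound. Values come from curve fitting of normalized concentration-response data.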
# Starred values were filed as active, the others as inactive; i = inactive; u = inconclusive; x = not tested or not shown; [ ] = another dose, or the depositor's remark. Calls follow the shape of the dose curve; as a rule, active = well fitted curve in the direction sought with a large enough effect; inconclusive = small, poorly fitted or top-dose-only effect, or another doubt; inactive = no such curve, though single readings can be large; an effect the other way counts as inactive or inconclusive. Potency is read from the fitted curve at half-maximal effect.
SMILES,KB-V1 MDR tox,SW480 rerep,HT1080-NT tox,HT1080 IDH1KD tx,MCF10A rerep,KB-3-1 tox
COc1ccccc1NC(=O)CSc1nncn1-c1ccccc1,i,2%,9%,2%,4%,i
COc1ccc(Cc2nnc(NC(=O)CSc3ccc(C)cc3)s2)cc1,u,2%,-5%,-6%,8%,i
COc1ccc(-c2nc3ccc(C4=C(C)CC(=O)NN4)cc3[nH]2)cc1,x,19µM*,x,x,u,x
CCCCOc1ccc(S(=O)(=O)Nc2cccnc2)cc1,5.8µM*,-2%,u,-16%,-5%,26µM*
CC[C@@H]1C(c2ccc(F)cc2)=NN(c2ccccc2)[C@H]1C(=O)N1CCOC1=O,i,16%,-6%,-8%,u,i
Cc1ccc(O)c(-c2cc(-c3ccccc3F)[nH]n2)c1,i,12%,23µM*,21µM*,u,u
O=C(C1=C[C@@H](c2csc3ccccc23)C[C@@H](OCc2ccc(CO)cc2)O1)N1CCN(Cc2ccc3c(c2)OCO3)CC1,u,u,-21%,u,u,u
O=C(c1ccco1)N(CCC(c1ccccc1)c1ccco1)Cc1ccco1 (stereo unspecified),13µM*,3%,5%,9%,u,i
CCc1ccc(CNCCNC(=O)c2ccco2)cc1,u,u,-24%,-10%,18µM*,i
Nc1c(C(=O)Nc2ccccc2)sc2nc3c(c(-c4ccco4)c12)CCC3,i,2%,-9%,u,u,u
O=c1oc(-c2ccccc2)nc2sc3c(c12)CCC3,i,4%,4%,8%,-9%,i
CC(NC(=O)C(Cc1ccccc1)N1C(=O)C2C3CCC(C3)C2C1=O)c1ccccc1 (stereo unspecified),7.3µM*,1%,17%,16%,-2%,i
Clc1ccccc1Cn1nnc2c(Nc3ccccc3)ncnc21,i,-2%,1%[9.24 µM],4%,13µM*,i
COC(=O)c1cc(S(=O)(=O)Nc2c(C)cccc2C)cn1C,i,-5%,0%,5%,3%,i
COc1ccc(NC2c3ncccc3C(=O)N2Cc2ccccc2)c(OC)c1 (stereo unspecified),i,-1%,5%,-2%,-8%,i
CCN(CC)CCCN1C(=O)C(=O)/C(=C(/O)c2ccc(C)cc2)C1c1ccccn1 (stereo unspecified),i,-3%[9.22 µM],16%,17%,-3%,i
COc1ccc(/C=N/NC(=O)c2cc3c(ccc4ccccc43)o2)cc1OC,u,u,-3%,-17%,16µM*,u
O=c1c2oc3ccccc3c2n(Cc2ccc(F)cc2)c(=O)n1Cc1ccco1,i,x,x,x,x,i
O=C(CCc1nc2ccccc2c(=O)[nH]1)Nc1nnc(SCc2ccccc2)s1,i,-11%,8%,16%,11%,i
CCCCCCSc1nnc(-c2cnn(-c3ccccc3)c2-n2cccc2)n1C,i,0%,18µM*,u,u,i
O=C(N/N=C/c1c[nH]c2ccccc12)c1cc(-c2ccc3ccccc3c2)n[nH]1,u,12µM*,7.3µM*,5.8µM*,2.6µM*,u
Cc1ccc(/C=N\NC(=O)CC(=O)NCCc2ccccc2)cc1,i,3%,12%,1%,7%,i
C/C(=N\NC(=O)c1ccccc1F)c1cccc(NC(=O)c2ccccc2)c1,u,1%,13%,5%,8%,i
CCOc1cc(/C=C2/SC(=O)N(CC(=O)N3CCc4ccccc4C3)C2=O)ccc1OCC(=O)O,i,-12%,14%,-4%[9.24 µM],5%,i
Cc1ccc2oc(=S)n(C)c2c1,i,u,-4%,-10%,-7%,i
SMILES,KB-V1 MDR tox,SW480 rerep,HT1080-NT tox,HT1080 IDH1KD tx,MCF10A rerep,KB-3-1 tox
COc1cc(C(=O)NC(=S)Nc2ccc(Cl)cn2)cc(OC)c1OC,u,18µM*,-7%,-5%,u,i
Cc1nc2c(OCc3ccc(C#N)cc3)cccn2c1N(C)Cc1cccs1,15µM*,x,-27%,-23%,x,u
Cc1c(C(=O)OCCOc2ccccc2)[nH]c2c1C(=O)CC(c1ccc(C(C)(C)C)cc1)C2 (stereo unspecified),i,x,x,x,x,i
CCc1ccc(CNC(=O)CCCN2C(=O)c3cccnc3Oc3ccc(Cl)cc32)cc1,i,x,x,x,x,i
COc1ccccc1-c1nc(-c2ccccc2)nc(N2CCN(C)CC2)c1C#N,i,u,16µM*,21µM*,u,u
COc1ccccc1NS(=O)(=O)c1cc(N/C(=N/S(=O)(=O)c2ccccc2)c2ccc(F)cc2)ccc1Cl,i,x,-10%,-13%,x,u
CCCCC[C@@H](/C=C/C1C(=O)C=C[C@H]1C/C=C\CCCC(=O)OC)OC(C)=O (stereo partly specified),u,-22%[9.22 µM],u,u,18µM*,u
O=C(NCCOc1cccc(Cl)c1Cl)c1cc(-n2cnnc2)ccc1Cl,i,-7%,-26%,-21%,20%,i
CCCc1nc2c(s1)CCc1onc(-c3ccc(OC)cc3)c1-2,i,-2%,0%,3%,8.2µM*,i
Cc1ccc(S(=O)(=O)N2CCOCC2)cc1C(=O)Nc1cc(Cl)ccc1N1CCOCC1,i,6%,0%,5%,3%,i
COc1ccc2c(-c3cc4ccc(OCc5ccc(F)cc5)cc4oc3=O)cc(=O)oc2c1,8.2µM*,-7%,18%,5%,1.8µM*,7.3µM*
Cc1cccc(N2CCN(S(=O)(=O)c3ccc4c(c3)CCC(=O)N4)CC2C)c1 (stereo unspecified),15µM*,18%,-13%,-27%,u,i
CN(C)c1ccc(/C=N/Nc2nc3ccccc3o2)cc1,i,u,-17%,u,12%,i
COCCN1Cc2cccc(C(=O)Nc3cccc(-c4nc5ccccc5[nH]4)c3)c2C1=O,10µM*,88%,-52%,16µM*,u,u
Cc1ccc(/C=C2/SC(=O)N(CC(=O)N3CCOCC3)C2=O)s1,21µM*,-2%,5%,9%,5%,i
CCN(CC)c1ccc(/C=C(\C#N)c2ccccn2)cc1,u,15µM*,u,u,23µM*,u
